The list is not random: actives were taken first. Their share in the collection is about 5.4%.
VACV mCherry inh = inhibitors of vaccinia virus infection (mCherry reporter signal). Vaccinia virus mCherry reporter infection, fluorescence. Potency, µM (titrated, usually from 36.5 µM), for the others: at the top dose activity change, negative = inhibition, actives largely listed as inhibitors. hit rate 0.63% among 310,000; calls by dose curve; tested in A549 cells; note: nearly all actives have a fitted effect of over 35% in size
MARV entry inh = blocks Marburg virus binding to or entry into cells; AID 540276; Potency, µM (doses to about 37.8 µM), for inactives: at the top dose activity change, negative = inhibition, usual class: inhibitors; hit rate 1.8% among 300,000; Marburg virus pseudotyped entry inhibition, cell reporter; calls by dose curve; tested in HEK293 cells
Sm TGR inh = S. mansoni TGR enzyme inhibition; Q962Y6; purified TGR, DTNB reduction, TNB absorbance 405 nm; Potency, µM (doses to about 114 µM), for the others: at the top dose activity change, negative = inhibition, usual class: inhibitors; hit rate 3% among 360,000; AID 485364; active = well fitted inhibition curve with a large enough effect; inconclusive = small, poorly fitted or top-dose-only effect; inactive = no such curve, though single readings can be large or run the other way; note: nearly all actives have a fitted effect of over 60% in size
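First, TGR (20 nM dispensed) and NADPH were mixed with compound. Second, a 15 min room-temperature incubation followed. Third, further NADPH and then DTNB were added to start the reaction. Finally, TNB absorbance was monitored kinetically.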
Vaccinia Venus = inhibitors of vaccinia virus (Venus reporter) | Vaccinia virus Venus reporter expression, fluorescence | Potency, µM (top dose mostly 36.5 µM), for inactives: top-dose activity change, negative = inhibition, usual class: inhibitors | hit rate 0.46% among 330,000; calls by dose curve; tested in A549 cells; note: nearly all actives have a fitted effect of over 30% in size
LASV entry inh = blocks Lassa virus binding to or entry into cells | Lassa virus pseudotype entry inhibition, cell reporter | hit rate 1.2% among 300,000 | Potency, µM (top dose mostly 37.9 µM), inactives show top-dose activity change, negative = inhibition, usual class: inhibitors; calls by dose curve; tested in HEK293 cells; note: nearly all actives have a fitted effect of over 50% in size
FMDV antiviral = blocks foot and mouth disease virus | FMDV antiviral cell-based qHTS | Potency, µM (series often up to 57.9 µM), inactives show at the top dose activity change, negative = inhibition, most hits filed as inhibitors | hit rate 1.2% among 410,000 | AID 1159524; calls by dose curve; tested in HEK293T cells; note: read-out not given here; nearly all actives have a fitted effect of over 45% in size
Starred values were filed as active, the others as inactive; i = inactive; ? = inconclusive; / = no result given; [ ] = another dose, or the depositor's remark. % is set by controls: 0 for no effect and ±100 for the full control effect; potency is the fitted concentration of half-maximal effect.

SMILES	VACV mCherry inh	MARV entry inh	Sm TGR inh	Vaccinia Venus	LASV entry inh	FMDV antiviral
CC1(C)CC2CC(C)(CN2/C=C2/CCCCC2=O)C1 (stereo not drawn)	-13%	-5%[46.1 µM]	35µM*	-16%	-19%	-28%
CCS(=O)(=O)c1ncc(Cl)c(C(=O)Nc2c(C(=O)Nc3cccc(C)c3)oc3ccccc23)n1	-20%	39%[46.1 µM]	3%	-9%	?	-17%
Cc1cc(=O)[nH]c2nnc(SCC(=O)Nc3ccc(F)cc3F)n12	i	/	14%	-10%	12%[46.1 µM]	-11%
CCC(C)(C)n1nnnc1C(c1cc2cc(C)cc(C)c2[nH]c1=O)N1CCN(C(=O)c2ccco2)CC1 (stereo not drawn)	i	-19%	18µM*	-14%	-24%	/
CC1(C)Cc2c(C#N)c(OCC(=O)c3ccccc3)nc(-c3ccoc3)c2CO1	/	-14%	-2%	/	-4%	-18%
CCS(=O)(=O)c1ncc(Cl)c(C(=O)N2CCN(c3ccc(OC)cc3)CC2)n1	-23%	?	35µM*	-24%	?	32µM*
CO[C@H]1C[C@H](O[C@@H]2/C(C)=C/C[C@@H]3C[C@@H](C[C@]4(CC[C@H](C)[C@@H](C5CCCCC5)O4)O3)OC(=O)[C@@H]3C=C(C)/C(=N/O)[C@H]4OC/C(=C\C=C\[C@@H]2C)[C@]43O)O[C@@H](C)[C@@H]1O	-7%	/	/	?	/	-3%
CN(C)CC1CCC/C(=C\c2ccc(OC(=O)/C=C/c3ccc(Cl)c(Cl)c3)cc2)C1=O (stereo not drawn)	-9%	?	/	-3%	12%	40µM*
O=C(CSc1nc(-c2ccco2)nc2cc(=O)[nH]n12)Nc1ccccc1F	10%	/	-29%	1%	-4%[46.1 µM]	-14%
OC(COc1ccc(OCC(O)CN2CCCCCC2)cc1)CN1CCCCCC1 (stereo not drawn)	/	11µM*	9%	-26%	?	-19%
Cc1ccc(S(=O)(=O)CCSc2nc(C)cc(C(F)(F)F)c2C#N)cc1	/	-47%	-16%	2.2µM*	?	?
N#CCSc1nnc(COc2cccc3ccccc23)n1-c1ccccc1	/	?	-27%	/	?	14µM*
Cc1ccc(C2=NC(c3ccccc3)=Nc3ccc(Cl)cc3N2)cc1	1%	?	0%	-2%	-14%[46.1 µM]	6%
COc1cccc(C(=O)NCc2nc(-c3cccc(NC(=O)c4ccoc4C)c3)oc2C)c1OC	?	/	/	?	/	20µM*
COc1ccccc1C1CC(=O)Nc2cc3c(cc21)OCCO3 (stereo not drawn)	?	2.1µM*	-2%	?	?	?
Cc1cn2c(=O)cc(COC(=O)c3cccc(NC(=O)COc4ccccc4Cl)c3)nc2s1	-8%[7.34 µM]	/	6%	-6%[7.34 µM]	29%[46.1 µM]	8.9µM*
O=C(COC(=O)c1ncc(Cl)c(Cl)c1Cl)Nc1ccc(Cl)cn1	2%	?	40µM*	13%	1%	-16%
Cc1ncc(CO)c2cc(S(=O)(=O)c3ccc(F)cc3)c(=O)oc12	10%	/	0%	5%	/	-11%
Cc1cc(O)c(C(C[N+](=O)[O-])c2ccc(Cl)cc2Cl)c(=O)o1 (stereo not drawn)	i	18%	50µM*	-13%	0%	10%
CCCCCCC[n+]1ccc(/C=C/c2c[nH]c3ccccc23)c2ccccc21	i	/	/	i	/	/
COCCCNC(=O)c1c(NC(=O)Cc2coc3c(C)c(C)ccc23)sc2c1CCCC2	-12%	?	-1%	8%	?	-5%
CCS(=O)(=O)N1CCc2cc(C(=O)Nc3ccc(Br)cc3F)ccc21	-19%	?	-8%	-23%	?	0%
CCCC[C@H](CCC(=O)Nc1ccc(C(=O)OC)cc1)C(=O)O	/	18%[46.1 µM]	/	/	/	/
CCOC(=O)C1(CCOC)CCN(Cc2ccncc2)CC1	-2%	1%[46.1 µM]	-2%	-15%	?	-12%
Cc1ccc(N=C2NC(=O)/C(=C\c3ccco3)S2)cc1	-16%	7%	-28%	-4%	?	47%
CCCCn1nnnc1C1(C)CCC(=O)N1CCc1ccccc1F (stereo not drawn)	-4%	/	/	-2%	/	-5%
COCCCn1c(CCC(=O)O)ccc1-c1cccs1	/	-3%	8.9µM*	-27%	21%	-11%

Bioassay records from PubChem.
